Test results: PubChem BioAssay AID1471 (National Center for Advancing Translational Sciences (NCATS), 2008)
Out of some 230,000 compounds screened, about 310 (0.13%) were called active. About 2% were inconclusive and are not listed. This is one part of a sample in which actives are shown more often than they occur. Calls come from the whole dose curve; as a rule, active = well fitted activation curve with a large enough effect; inconclusive = small, poorly fitted or top-dose-only effect; inactive = no such curve, though single readings can be large or run the other way.

test: qHTS Multiplex Assay to Identify Dual Action Probes in a Cell Model of Huntington: Cytoprotection (ATP); details: PC12 HTT-Q103 induced, ATP luminescence, 40 h; series mostly up to 56.4 µM; cytoprotection (ATP increase): at the top concentration;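 note: toxic huntingtin expression switched on by the ecdysone agonist tebufenozide; % of control where 0% means no effect; nearly all actives have a fitted effect of over 45% in size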
Summary of the method: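 ATP quantification (ATPlite) reports survival of PC12 cells in which tebufenozide, 100 nM final, switches on Htt exon 1 with 103 glutamines linked to GFP; compounds are titrated.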

Cytoprotection (ATP increase), inactive:
C[C@]12CC[C@@H]3c4ccc(O)cc4C[C@@H](CCCCCCCCCS(=O)CCCC(F)(F)C(F)(F)F)C3[C@@H]1CC[C@@H]2O (stereo partly specified) 2.26%
CC1(C)O[C@@H]2C[C@@H]3[C@H]4C[C@@H](F)C5=CC(=O)C=C[C@]5(C)[C@@]4(F)[C@@H](O)C[C@]3(C)[C@]2(C(=O)CO)O1 23.8%
COC(=O)C1=C(C(=O)OC)[C@@H]2N(C)c3ccccc3[C@@]23C[C@@H](C(=O)OC)N(S(=O)(=O)c2ccc(Br)cc2)C3=N1 7.44% [at 10 µM]
C[C@H](NC(=O)c1nc[nH]c1C(=O)N[C@@H](C)C(=O)OC(C)(C)C)C(=O)OC(C)(C)C 22% [at 10 µM]
NNc1nnc(NN)c2ccccc12 -57.3%
COCCN(C(=O)c1ccccc1F)c1c(N)n(Cc2ccccc2)c(=O)[nH]c1=O 6.32%
COc1ccc(-c2nc3c(c4c2C[C@H](c2ccccc2)OC4)CN(C(=O)c2ccco2)CC3)c(C)c1 -10% [at 10 µM]
COCCNc1nc2nonc2nc1N(C)Cc1ccc(C)cc1 -6.59% [at 10 µM]
Cc1cc2oc(=O)cc(-c3ccccc3)c2c(C)c1-c1ccc(OC(F)(F)F)cc1 -0.152%
NC(=O)c1sc(-c2ccsc2)cc1N -22.8%
COC(=O)C1=C(C(=O)OC)[C@@H]2N(C)c3ccccc3[C@@]23C[C@@H](C(=O)OC)N(S(=O)(=O)c2cccs2)C3=N1 -27.2% [at 10 µM]
COc1ccc(C2(C#N)CCC(C(=O)O)CC2)cc1OC1CCCC1 (stereo unspecified) -6.84%
COC(=O)N1C(/C=C/C=C/c2ccc(OC)cc2)=Cc2ccccc2C1CC(C)=O (stereo unspecified) -21.1% [at 10 µM]
C=CC(C1=CC(=O)C=CC1=O)c1ccc(O)cc1 (stereo unspecified) 14.6%
COC(=O)c1cc(C(=O)OCC(=O)Nc2cc(C)on2)cc([N+](=O)[O-])c1 -6.88% [at 10 µM]
COc1ccc(CC(N)C(=O)NC2C(O)[C@H](n3cnc4c(N(C)C)ncnc43)O[C@@H]2CO)cc1 (stereo partly specified) -162%
COc1cccc(-c2cc(=O)c3cc(NC(=O)c4ccc(C)cc4)ccc3[nH]2)c1 -326%
Cc1csc(-c2coc3cc(O[C@@H]4O[C@H](CO)[C@@H](O)[C@@H](O)[C@H]4O)ccc3c2=O)n1 -383%
COc1ccc(OC)c(NC(=O)c2cnn(-c3ccccc3Cl)c2NC(=O)c2ccco2)c1 -18.6%
C=CCN1c2ccccc2[C@]23C[C@@H](C(=O)OC)N(S(=O)(=O)c4ccc([N+](=O)[O-])cc4)C2=NC(C(=O)OC)=C(C(=O)OC)[C@H]13 -23.4% [at 10 µM]
CC(OC(=O)CNS(=O)(=O)/C=C/c1ccccc1)C(=O)Nc1ccc(S(=O)(=O)N2CCCC2)cc1 (stereo unspecified) 15.7% [at 10 µM]
